GALR2 agonist – GALR2 receptor agonists, primary screen, cell-based; Galanin receptor type 2 (Homo sapiens), O43603; GALR2-expressing cells, agonist activation read-out; activation, % (no concentration beside the values); 140,000 compounds, 0.48% hits; in the data active = activation above about 5%, passing the limit was not always enough;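 also: 0% = vehicle buffer wells and 100% = reference agonist at full effect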
S1P3 antagonist – S1P3 receptor antagonists, primary screen, cell-based; Sphingosine 1-phosphate receptor 3 (Homo sapiens), Q99500; CHO S1P3 NFAT-BLA reporter, FRET fluorescence, antagonist mode; inhibition, % at 4.98 µM; 170,000 compounds, 0.27% hits;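 active = inhibition above the plate cutoff, the mean inhibition of test wells on that plate plus 3 SD, cut at about 28% in these data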;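 also: cells challenged with S1P at its EC80 of 0.8 µM; blue over green emission ratio from cleaved BLA substrate after 4 h stimulation; 0% = S1P-stimulated wells and 100% = unstimulated DMSO-only wells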
S1P4 ag – S1P4 receptor agonists, primary screen, cell-based; Sphingosine 1-phosphate receptor 4 (Homo sapiens), O95977; S1P4-expressing cell line, agonist reporter assay; activation, % at 4.98 µM; 220,000 compounds, 0.35% hits; AID 1509, 2009; in the data active = activation above about 11%;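 also: 0% = DMSO vehicle and 100% = reference agonist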
S1P4 antag – S1P4 receptor antagonists, primary screen, cell-based; Sphingosine 1-phosphate receptor 4 (Homo sapiens), O95977; S1P4-expressing cells, antagonist mode, reporter read-out; inhibition, % at 4.98 µM; 220,000 compounds, 0.26% hits; in the data active = inhibition above about 29%;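 also: 0% = wells stimulated with agonist and 100% = vehicle wells without agonist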
GALR2 blocker – GALR2 antagonists in receptor-expressing cells, primary screen; Galanin receptor type 2 (Homo sapiens), O43603; antagonist mode; inhibition, % at 4 µM; 140,000 compounds, 0.39% hits; in the data active = inhibition above about 27%;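 also: cells stimulated with galanin 1-16 at roughly its EC80; 0% = agonist challenge control and 100% = basal control without agonist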
S1P4 ag conf – S1P4 receptor agonists, retest, confirmation, cell-based, high throughput. AID 1523, 2009. 740 compounds, 7% hits. S1P4 agonist cell-based reporter assay. activation, % at 4.98 µM. shares compounds with S1P4 ag; in the data active = activation above about 12%;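 also: 0% = vehicle and 100% = full reference agonist response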
S1P1 ag – S1P1 receptor agonists, human, counter-screen for S1P4 agonist project, cell-based; shares compounds with S1P4 ag; S1P1 agonist cell-based assay, activation; activation, % at 4.98 µM; 740 compounds, 4% hits; AID 1563, 2009; in the data active = activation above about 21%;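 also: 0% = vehicle wells and 100% = reference agonist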
Target sequence (P21453 whole entry, looked up): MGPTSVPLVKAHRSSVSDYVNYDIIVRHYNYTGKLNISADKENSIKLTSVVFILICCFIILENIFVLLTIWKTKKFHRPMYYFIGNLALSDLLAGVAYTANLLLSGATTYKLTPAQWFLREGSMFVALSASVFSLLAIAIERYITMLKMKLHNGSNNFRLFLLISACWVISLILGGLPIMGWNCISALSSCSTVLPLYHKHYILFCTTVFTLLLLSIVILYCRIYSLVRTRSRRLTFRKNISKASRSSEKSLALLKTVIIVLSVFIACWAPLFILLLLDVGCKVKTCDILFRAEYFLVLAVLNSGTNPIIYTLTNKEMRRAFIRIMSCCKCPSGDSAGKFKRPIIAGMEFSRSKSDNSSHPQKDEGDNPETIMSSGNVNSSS
Numbers without * were called inactive. Rows were chosen to be rich in hits. Some 1.3% of all compounds tested hit in one or more screens of this group.

What do the screens show for `CCCCNC(=S)NNC(=O)C12CC3CC(CC(C3)C1)C2`?
GALR2 agonist: -1; S1P4 ag: 1; S1P4 antag: -13; GALR2 blocker: -3

How did O=C(NC(=O)c1ccccc1)OCCN1C(=O)c2ccccc2C1=O do in these assays?
S1P3 antagonist: -9; S1P4 ag: 1; S1P4 antag: -4

How did CC(=O)NC1=NN(C(C)=O)C(C)(CS(=O)(=O)c2ccc(Cl)cc2)S1 (stereo not drawn) do in these assays?
GALR2 agonist: -2; S1P4 ag: 7; S1P4 antag: -5; GALR2 blocker: 2

Results for CCCCOc1ccc(C(=O)N/C(=C/C=C/c2ccccc2)C(=O)NCCCO)cc1 ?
GALR2 agonist: 1; S1P3 antagonist: -2; S1P4 ag: 13*; S1P4 antag: -16; GALR2 blocker: -7; S1P4 ag conf: -1; S1P1 ag: -4

How did COc1ccc(CCNC(=O)c2ccco2)cc1OC do in these assays?
S1P3 antagonist: -20; S1P4 ag: -2; S1P4 antag: 2

What do the screens show for `FC(F)Oc1ccc(/C=N/N2CCCCC2)c(OC(F)F)c1`?
S1P3 antagonist: -6; S1P4 ag: 1; S1P4 antag: -20

Results for CCOC(=O)c1ccc2c(c1)C(=O)N(C1CCCCC1)C2=O ?
GALR2 agonist: 0; S1P3 antagonist: 32; S1P4 ag: 25*; S1P4 antag: -17; GALR2 blocker: 3; S1P4 ag conf: -2; S1P1 ag: 4

Results for C=CCOc1c(Br)cc(/C=N/Nc2ccc(C(=O)O)cc2)cc1OCC ?
GALR2 agonist: 2; S1P3 antagonist: 1; S1P4 ag: 1; S1P4 antag: -9; GALR2 blocker: -11

Results for CCOC(=O)Cc1csc(NC(=O)CSc2nc(N)c3c(C)c(C)sc3n2)n1 ?
GALR2 agonist: -1; S1P4 ag: 24*; S1P4 antag: -9; GALR2 blocker: -2; S1P4 ag conf: -1; S1P1 ag: -3

Results for CCOC(=O)CN1C(=O)C(C)(C)Oc2ccc(C(=O)NC(C)(C)CC)cc21 ?
GALR2 agonist: -1; S1P3 antagonist: -10; S1P4 ag: 28*; S1P4 antag: -13; GALR2 blocker: 6; S1P4 ag conf: -2; S1P1 ag: 3

How did COc1ccccc1N(C)S(=O)(=O)c1ccc(C(=O)OCC(=O)NCc2ccco2)cc1 do in these assays?
GALR2 agonist: -1; S1P3 antagonist: -15; S1P4 ag: 1; S1P4 antag: 4; GALR2 blocker: 1

Results for Cc1cc(C(=O)N/N=C/c2cc([N+](=O)[O-])ccc2O)c2ccccc2n1 ?
GALR2 agonist: -1; S1P3 antagonist: -7; S1P4 ag: 22*; S1P4 antag: -10; GALR2 blocker: 6; S1P4 ag conf: -2; S1P1 ag: -1

How did CCC/C=N/Nc1nc2ccccc2s1 do in these assays?
S1P3 antagonist: -11; S1P4 ag: 64*; S1P4 antag: 5; S1P4 ag conf: -1; S1P1 ag: -1

Results for Cc1cccc(NC(=O)Cc2coc3ccc4ccccc4c23)n1 ?
GALR2 agonist: -1; S1P4 ag: 1; S1P4 antag: 6; GALR2 blocker: 4

What do the screens show for `CC(C)(C)C(=O)Cn1c(=O)n(-c2ccc(F)cc2F)c(=O)c2sccc21`?
S1P3 antagonist: -15; S1P4 ag: 95*; S1P4 antag: 0; S1P4 ag conf: -3; S1P1 ag: 4

How did COc1ccc(C2=NN(C(=O)CN3CCCC3)C(c3ccc(OC)cc3)C2)cc1 (stereo not drawn) do in these assays?
S1P3 antagonist: 0; S1P4 ag: 40*; S1P4 antag: 12; S1P4 ag conf: -2; S1P1 ag: -8

Results for COc1cccc(NC(=O)CSc2nnc(Cc3cccs3)n2-c2ccc(C)cc2)c1 ?
GALR2 agonist: 0; S1P4 ag: 13*; S1P4 antag: -3; GALR2 blocker: -3; S1P4 ag conf: -2; S1P1 ag: -5

Results for CCc1ccccc1NC(=S)N1CCNC(=O)C1CC(=O)OC (stereo not drawn) ?
S1P3 antagonist: -18; S1P4 ag: 0; S1P4 antag: 5

How did C=CCn1c(COc2cc(C)ccc2C(C)C)nnc1SCC(=O)c1c(N)n(C)c(=O)n(C)c1=O do in these assays?
GALR2 agonist: -2; S1P3 antagonist: -1; S1P4 ag: 13*; S1P4 antag: -7; GALR2 blocker: 6; S1P4 ag conf: 0; S1P1 ag: 1

Results for CCOC(=O)c1c(NC(=O)CN2CCCc3ccccc32)sc(C(C)=O)c1C ?
GALR2 agonist: -1; S1P3 antagonist: 7; S1P4 ag: 16*; S1P4 antag: -3; GALR2 blocker: 6; S1P4 ag conf: -2; S1P1 ag: 4

How did CCc1nnc(NC(=O)c2ccc(Cl)c(S(=O)(=O)N3CCc4ccccc4C3)c2)s1 do in these assays?
GALR2 agonist: 0; S1P3 antagonist: -1; S1P4 ag: 20*; S1P4 antag: -8; GALR2 blocker: -10; S1P4 ag conf: -2; S1P1 ag: 1

Results for O=C(Nc1ccc(N2CCCC2)c(Cl)c1)c1ccco1 ?
GALR2 agonist: -1; S1P3 antagonist: 3; S1P4 ag: -1; S1P4 antag: -18; GALR2 blocker: 6

What do the screens show for `CCCCCCn1c(COc2ccccc2F)nnc1SCC(=O)c1c(N)n(C)c(=O)n(C)c1=O`?
GALR2 agonist: -2; S1P3 antagonist: 16; S1P4 ag: 1; S1P4 antag: -14; GALR2 blocker: -6

Results for CC(/C=N/NC(=O)c1cc(-c2ccc(C)o2)[nH]n1)=C\c1ccccc1 ?
GALR2 agonist: 3; S1P3 antagonist: -9; S1P4 ag: 17*; S1P4 antag: -10; GALR2 blocker: -6; S1P4 ag conf: -2; S1P1 ag: 1

How did CCOC(=O)c1cn(CC)c2cc(N3CCOCC3)c(F)cc2c1=O do in these assays?
GALR2 agonist: 1; S1P3 antagonist: -9; S1P4 ag: 14*; S1P4 antag: -5; GALR2 blocker: -8; S1P4 ag conf: -2; S1P1 ag: -3

Results for CC(C)(C)c1ccc(S(=O)(=O)N2CCC(O)(c3ccc(Cl)cc3)CC2)cc1 ?
S1P3 antagonist: -1; S1P4 ag: -2; S1P4 antag: -3

What do the screens show for `O=C(Cn1c(Cc2ccccc2)nc2ccccc21)NCc1ccc2c(c1)OCO2`?
GALR2 agonist: -1; S1P3 antagonist: -6; S1P4 ag: 22*; S1P4 antag: -14; GALR2 blocker: -8; S1P4 ag conf: -2; S1P1 ag: -4

How did Cc1cc(C)c2nc(SCC(=O)NC(=O)c3cccn3C)cc(C)c2c1 do in these assays?
S1P3 antagonist: -15; S1P4 ag: -2; S1P4 antag: -2

Results for O=S(=O)(c1cccs1)N1CCN(CC(O)COc2cccc(Br)c2)CC1 (stereo not drawn) ?
GALR2 agonist: -2; S1P4 ag: 1; S1P4 antag: 20; GALR2 blocker: -1

High-throughput results (PubChem BioAssay)
